SMN2 splice enh: enhancers of SMN2 splice variant expression. HEK293 SMN2-luciferase splicing reporter, luminescence, 30-36 h. Potency, µM (highest dose often 46.1 µM), for the others: at the highest dose activity change, positive = activation, actives largely listed as activators. 210,000 tested, 2.8% active. AID 1458; further: % of control where 0% means no effect; nearly all actives have a fitted effect of over 55% in size
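qHTS luciferase splicing reporter: luminescence rises when SMN2 exon 7 is included in transfected HEK293 cells. Compound exposure lasted 30-36 h at 37C, with 4.5 mM final sodium butyrate as control, followed by a ONE-Glo read.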
KinaseGlo FLuc: counter-screen: inhibitors of Kinase-Glo firefly luciferase; Kinase-Glo luciferase, ATP luminescence, 8 min; Potency, µM (highest dose often 38.3 µM), for the others: at the top dose activity change, negative = inhibition, usual class: inhibitors; 200,000 tested, 0.28% active; AID 1379; further: on the % scale 0 is the no-effect control and ±100 the full control effect; nearly all actives have a fitted effect of over 60% in size
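Light output from Kinase-Glo luciferase with luciferin and 10 uM ATP in 50 mM imidazole pH 7.2, KCl, MgCl2, Tween 20, BSA; compound pin-delivered, 8-min ambient incubation, then luminescence read.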
ELG1 genotox: genotoxicity induction in ELG1-luciferase HEK293T cells | 330,000 tested, 1.3% active | HEK293T ELG1-luciferase reporter, luminescence, 16 h | Potency, µM (doses to about 46 µM), without a hit: at the highest dose activity change, positive = activation, actives largely listed as activators; further: % of control where 0% means no effect; nearly all actives have a fitted effect of over 60% in size
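Genotoxicity was scored as increased ELG1-luciferase reporter signal, measured by ONE-Glo luminescence (30 min, room temperature). Compound or vehicle exposure of the HEK293T reporter cells lasted 16 hr at 37°C.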
FLuc counter: inhibits or activates purified firefly luciferase, miR-21 counter-screen; purified FLuc, Km substrates, luminescence inhibition; Potency, µM (series often up to 57.5 µM), inactives show at the top dose activity change, negative = inhibition, hits mostly inhibitors; 360,000 tested, 6.9% active; AID 588342;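 further: plate controls were vehicle for no effect and reference inhibitor for full effect; nearly all actives have a fitted effect of over 55% in size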
Target sequence (P08659 whole entry, looked up): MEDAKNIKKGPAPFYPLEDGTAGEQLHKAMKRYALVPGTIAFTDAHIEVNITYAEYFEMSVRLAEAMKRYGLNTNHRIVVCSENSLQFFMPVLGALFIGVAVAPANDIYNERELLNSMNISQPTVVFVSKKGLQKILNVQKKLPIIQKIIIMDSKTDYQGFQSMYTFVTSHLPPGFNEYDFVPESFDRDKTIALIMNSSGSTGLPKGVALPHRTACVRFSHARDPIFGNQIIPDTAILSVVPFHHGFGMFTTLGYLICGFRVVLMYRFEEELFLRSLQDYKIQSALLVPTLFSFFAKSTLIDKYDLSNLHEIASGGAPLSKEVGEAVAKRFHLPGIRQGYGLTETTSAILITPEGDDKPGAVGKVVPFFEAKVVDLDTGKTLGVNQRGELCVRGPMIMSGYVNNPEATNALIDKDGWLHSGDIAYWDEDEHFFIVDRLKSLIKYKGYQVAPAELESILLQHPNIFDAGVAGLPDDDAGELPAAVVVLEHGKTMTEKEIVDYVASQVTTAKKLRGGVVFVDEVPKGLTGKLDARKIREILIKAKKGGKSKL
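Purified P. pyralis luciferase (10nM final) with 10uM D-luciferin and 10uM ATP (Km levels) in 50mM Tris acetate pH 7.5, 10mM Mg acetate, 0.01% Tween-20, 0.05% BSA; qHTS 6-point titration, ~60 µM downward; luminescence read.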
Rab9 promoter act: activators of Rab9 promoter. Huh7 Rab9 promoter-luciferase reporter, luminescence, 24 h. 320,000 tested, 2.8% active. AID 485297. Potency, µM (highest dose often 9.22 µM), for inactives: at the top dose activation, negative = inhibition, hits mostly activators; further: % of control where 0% means no effect; nearly all actives have a fitted effect of over 60% in size
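Cell-based reporter: Huh7 stable for Rab9 promoter-driven luciferase, plated in reduced-serum medium with 10% FBS at 1500 cells/well, compound-treated 24 h at 37 °C, luminescence read after 10 min reagent.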
NPC1 prom act: activators of NPC1 promoter | 320,000 tested, 2.4% active | Huh7 NPC1 promoter luciferase reporter, 24 h | Potency, µM (highest dose often 9.22 µM), for the others: top-dose activation, hits mostly activators; further: % of control where 0% means no effect; nearly all actives have a fitted effect of over 60% in size
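Huh7 reporter cells (NPC1 promoter driving luciferase) are dosed with compound for 24 h at 37 °C, 5% CO2; luciferase detection reagent is then added and luminescence measured after 10 min at ambient temperature.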
Starred values were filed as active, the others as inactive; ? = inconclusive; · = not tested or not shown; [ ] = another dose, or the depositor's remark. Sampled rows, rich in hits. Any-hit rate of the full collection: about 7.4%. The call rests on the fitted dose curve; in most records, active means well fitted curve in the direction sought with a large enough effect; inconclusive means small, poorly fitted or top-dose-only effect, or another doubt; inactive means no such curve, though single readings can be large; an effect the other way counts as inactive or inconclusive. Potency means the concentration at half of the fitted maximal effect.

SMILES | SMN2 splice enh | KinaseGlo FLuc | ELG1 genotox | FLuc counter | Rab9 promoter act | NPC1 prom act
C=CCn1c(=O)/c(=C/c2ccc(F)cc2)s/c1=C(\C#N)c1nnc2n1CCCCC2 | · | · | -5% | 1% | 2% | 1%
O=C(NCc1ccccn1)C(=O)NCC1OCCN1S(=O)(=O)c1ccc(F)cc1 (stereo not drawn) | · | · | -1% | 0% | 2% | 10%
COc1ccc(-c2cc(=O)c3cc(OC)ccc3[nH]2)cc1 | 2.5µM* | ? | 9.2µM* | 3.4µM* | 1.4µM* | 3.5µM*
CSCCC(NC(=O)c1ccco1)C(=O)NCC1CCCO1 (stereo not drawn) | · | · | -1% | 1% | 0% | -4%
COc1ccc(N2Cc3cccc(C(=O)Nc4ccc(C(C)C)cc4)c3C2=O)cc1 | ? | · | · | 0.27µM* | · | ·
Cc1cc(C)n2nc(SCC(=O)N3CC(C)CC(C)C3)nc2n1 (stereo not drawn) | · | · | 4% | · | · | ·
C/C=C/c1ccccc1OCc1ccc(C(=O)O)o1 | · | -1% | 6% | -15% | -6% | -2%
O=C(Nc1ccc(N2CCCC2)cc1)c1ccc(Br)o1 | ? | -17% | ? | 11µM* | 0.35µM* | 0.5µM*
O=C(NCc1ccccc1)c1noc2c1CCCCC2 | 25µM* | 1% | ? | 21µM* | 1.6µM* | 3.5µM*
Cc1ccc(C(=O)c2cn(Cc3cc(C)ccc3C)c3nc(C)ccc3c2=O)cc1 | 8% | · | · | -2% | · | ·
CCCCOc1ccc(-c2ncc(Cl)cn2)cc1 | 13µM* | -1% | 13µM* | 2.7µM* | 1.8µM* | 2.5µM*
Cc1nc(SCC(=O)Nc2ccc3c(c2)OCCO3)nc(C)c1C | ? | 5% | 13% | -3% | 3% | 1%
CCc1nn(CC(=O)NC(C)C)c(=O)c2cc3cc(F)ccc3n12 | -3% | · | · | -1% | · | ·
COC(=O)c1sc2nc(C)nc(SCC(=O)N3CCC(C(=O)O)CC3)c2c1C | 1% | 1% | 0% | -15% | 11% | 1%
Cc1nc2cc(-c3ccc(Cl)cc3)nn2c(NCCN(C)C)c1C | · | 3% | ? | 13µM* | 24% | ?
C=CC(=O)OCCCCCCOC(=O)C=C | -9% | · | · | · | · | ·
O=C(/C=C/c1ccccc1)NNC1=NS(=O)(=O)c2ccccc21 | · | -3% | 2% | 24µM* | 10% | -2%
Cn1c(CCNC(=O)C2CCCCC2)nc2cc(NC(=O)c3cccs3)ccc21 | 11% | 1% | ? | 1% | 7% | 7%
CN(CC(=O)Nc1ccc(F)cc1)C(=O)COC(=O)/C=C/c1ccccc1[N+](=O)[O-] | · | · | -3% | 2% | -2% | 0%
Cc1snc2sc(C(=O)c3ccc(Br)cc3)c(N)c12 | ? | -1% | 12µM* | -25% | 4µM* | 2.8µM*
O=C(Cn1ncc(N2CCOCC2)c(Br)c1=O)c1ccc(Cl)cc1 | 8% | 3% | 10% | -19% | -1% | 16%
Cc1ccc2nc(/C(C#N)=C\c3ccc([N+](=O)[O-])o3)[nH]c2c1 | -97% | -4% | 1% | -15% | -28% | -36%
Cc1cc(N/N=C/c2ccc(O)c(C)c2O)nc(-c2ccccc2O)n1 | -63% | 0% | -6% | ? | 0% | -1%
O=C(N/N=C/c1cc([N+](=O)[O-])ccc1O)NC12CC3CC(CC(C3)C1)C2 | -36% | 4% | 15µM* | ? | -2% | 14%
O=C(CN1C(=O)c2ccccc2S1(=O)=O)c1ccc(F)c(F)c1 | · | · | -2% | 11µM* | ? | ?
SMILES | SMN2 splice enh | KinaseGlo FLuc | ELG1 genotox | FLuc counter | Rab9 promoter act | NPC1 prom act
CC(=O)Oc1ccc2c(=O)oc(-c3ccccc3)nc2c1 | · | · | 1% | 7.6µM* | 0% | 1%
O=C(Nc1ccc(C(=O)Oc2ccccc2)c(O)c1)c1ccco1 | ? | -24% | ? | 7.6µM* | 2.2µM* | ?
O=C(O)c1ccccc1-c1noc(-c2ccccc2F)n1 | · | · | · | 9.5µM* | 2µM* | 3.5µM*
O=C(Nc1ccc2c(c1)OCO2)C1CCCN1C(=O)Nc1cccc(F)c1 (stereo not drawn) | -4% | -1% | -3% | -2% | 13% | -3%
CCOc1ccc(NC(=O)C(C)Oc2ccccc2C(=O)Nc2ccc(C)c(Cl)c2)cc1 (stereo not drawn) | 15% | -3% | -8% | 12µM* | 7% | 0%
CCOC(=O)Cc1csc(N/N=C\c2ccc(N(C)C)cc2)n1 | · | · | 8% | 2.4µM* | 29% | ?
Cc1cccc(C(=O)Nc2cc(-c3ccccc3F)nn2-c2ccccc2)c1 | · | · | · | -4% | · | ·
COCc1cc(=O)n2c([nH]c3ccccc32)c1C#N | ? | -9% | 19% | 19µM* | 8% | -1%
COc1ccc(-n2ncc3c(N4CCC(C(N)=O)CC4)ncnc32)cc1 | 0% | 0% | 0% | 15µM* | 2.8µM* | 3.5µM*
Nc1c(-c2ccccn2)cnn1-c1nc(-c2ccc(F)cc2)cs1 | -2% | -3% | 9% | 9.5µM* | 7% | 24%
C[C@H]1Cc2c(-c3ccccc3)nc3c(c2CO1)CN(C(=O)c1cc(I)ccc1F)CC3 | 3%[9.22 µM] | -2%[7.66 µM] | · | · | · | ·
COc1cccc(C(=O)Nc2cc(Cl)c(O)c(Cl)c2)c1 | · | · | 8% | 15µM* | 12% | ?
COc1cccc(C(=O)NC(Cc2ccccc2)c2ccc3c(c2)OCCCO3)c1 (stereo not drawn) | 2% | -3% | 5% | -1% | 21% | 1%
C(=C\c1nnc(-c2cccs2)o1)/c1ccccc1 | ? | -6% | ? | 5.4µM* | 2.5µM* | 2.5µM*
CC(C)Oc1cccc(C(=O)Nc2ccc(CN3CCOCC3)cc2)c1 | -48% | 3% | -4% | 12µM* | 1% | 6%
CCc1nnc(NC(=O)C2Cc3ccccc3CN2S(=O)(=O)CC)s1 (stereo not drawn) | 5% | 1% | -9% | -4% | -4% | -2%
O=C(Nc1cc2c(cc1Cl)OCCCO2)c1ccccc1 | 11µM* | -3% | 6.3µM* | 13µM* | 2.8µM* | ?
COC(=O)N1[C@H](C)C=C[C@]1(Cc1ccccc1)C(=O)NCc1ccccn1 | -21% | -9% | · | · | · | ·
O=C(NCCSc1c(-c2ccc(Cl)cc2)[nH]c2ccccc12)c1ccc(S(=O)(=O)N2CCOCC2)cc1 | -23% | · | · | 1% | · | ·
Cc1ccc(S(=O)(=O)N/N=C/c2ccc(O)cc2O)cc1[N+](=O)[O-] | · | · | -2% | -21% | -2% | -2%
Cc1ccc2oc(C(=O)N3CCC(O)(c4ccccc4)CC3)c(C)c2c1 | · | · | 5% | ? | 9% | 2%
Cn1ccnc1SCC(=O)Nc1cccc(C(F)(F)F)c1 | -8% | 1% | 9% | 2%[2.3 µM] | 14% | 12%
CN(C(=O)CSc1ncnc2ccccc12)C1CCCCC1 | · | · | ? | 15µM* | 3.5µM* | ?
CCN(CC)C(=O)c1sc2nc(-c3ccc(OC)cc3)cn2c1C | ? | -4% | ? | 7.6µM* | ? | 1.8µM*
